Active and inactive are the calls of the source. Unless noted, the rule behind the calls is not given here.

Assay [1] can be described thus: HepG2 liver cancer cell viability effects, profiling panel, resazurin fluorescence, 24 h, PK04 Diversity Set (AID 1172). Note: test concentration not given here. The settings on record: higher = more signal.
The nature of assay [2]: basal S. cerevisiae growth modulation, no modifier, primary screen, OD600, strain BY4716, 24 h, basal condition (AID 1173). The settings on record: OD600, 24 h, higher = more signal, called active from +8 up or from −8 down.
The nature of assay [3]: MM1S myeloma cell viability, profiling panel, resazurin fluorescence, basal, 24 h, PK04 Diversity Set (AID 1174).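 Note: MM1S multiple myeloma cell line; test concentration not given here.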 The settings on record: higher = more signal, called active from +8 up or from −8 down.
The target in assay [4] is Dihydroorotate dehydrogenase (quinone), mitochondrial (Plasmodium falciparum (isolate 3D7)) (UniProt Q08210). The assay can be described thus: PfDHODH enzyme inhibitors, primary screen, biochemical, C-terminal His tag, absorbance 600 nm (AID 1175).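 Note: recombinant parasite enzyme with a five histidine tag at its C terminus; test concentration not given here.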 To be noted: DCIP absorbance 600 nm, higher = more signal, called active from +8 up or from −8 down.
Chain of Dihydroorotate dehydrogenase (quinone), mitochondrial (Plasmodium falciparum (isolate 3D7)) (Q08210 whole entry, looked up): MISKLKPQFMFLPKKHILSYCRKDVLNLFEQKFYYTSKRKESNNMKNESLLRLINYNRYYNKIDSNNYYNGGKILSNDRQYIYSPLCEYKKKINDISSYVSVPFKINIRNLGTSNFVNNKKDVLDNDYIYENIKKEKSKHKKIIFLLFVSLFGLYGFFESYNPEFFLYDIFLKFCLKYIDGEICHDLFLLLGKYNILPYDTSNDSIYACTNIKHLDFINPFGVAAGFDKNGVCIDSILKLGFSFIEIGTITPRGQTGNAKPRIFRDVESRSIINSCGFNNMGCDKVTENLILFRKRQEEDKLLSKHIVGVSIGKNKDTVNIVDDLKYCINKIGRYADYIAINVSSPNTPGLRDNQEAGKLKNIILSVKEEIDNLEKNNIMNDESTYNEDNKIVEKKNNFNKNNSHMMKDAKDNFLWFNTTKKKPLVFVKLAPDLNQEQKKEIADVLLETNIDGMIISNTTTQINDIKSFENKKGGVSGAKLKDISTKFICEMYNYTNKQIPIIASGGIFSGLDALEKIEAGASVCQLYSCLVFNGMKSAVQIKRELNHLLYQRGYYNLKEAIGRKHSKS
Assay [5] in a line: P. aeruginosa biofilm formation inhibitors, primary screen, strain PAO1, LB-PBS medium, absorbance 600 nm (AID 1176). Note: test concentration not given here. The settings on record: P. aeruginosa PAO1 growth/biofilm, A600, 12 h; higher = more signal.
A short description of assay [6]: S. cerevisiae RM11-1a growth modifiers, primary screen, strain RM11-1a, OD600, basal, 24 h (AID 1177).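 Note: cultures grown under basal conditions with no added stressor; test concentration not given here.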 To be noted: OD600, 24 h, higher = more signal, called active from +8 up or from −8 down.
Assay [7] can be described thus: E. coli acrAB mutant growth effects, primary screen, E. coli filamentation inducers, strain DRC39, OD650, 24 h (AID 1178).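 Note: growth measured as culture turbidity by optical density at 650 nm; test concentration not given here.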 The settings on record: higher = more signal, called active from +8 up or from −8 down.
Assay [8] is described as follows: E. coli acrAB mutant growth effects, primary screen, E. coli filamentation inducers, strain DRC39, OD650, 48 h (AID 1179).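 Note: screen aims at cell division blockers that make cells filament.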 To be noted: E. coli DRC39 delta-acrAB growth, higher = more signal, called active from +8 up or from −8 down.
The nature of assay [9]: RPMI8226 myeloma cell viability, profiling panel, resazurin fluorescence, basal, 24 h, PK04 Diversity Set (AID 1180).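 Note: RPMI8826 multiple myeloma cell line at 5000 cells per well; test concentration not given here.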 The settings on record: higher = more signal. In general terms: Resazurin is reduced to fluorescent resorufin, in cell work by metabolically active cells.
For assay [10], the target named is E3 ubiquitin-protein ligase XIAP (Homo sapiens) (UniProt P98170). Briefly: XIAP binders, primary screen, biophysical, small-molecule microarray, fluorescence 635 nm (AID 1181).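 Note: score merges 667 nm emission and signal to noise over triplicate slides.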 To be noted: small-molecule microarray binding, higher = more signal.
Chain of E3 ubiquitin-protein ligase XIAP (Homo sapiens) (P98170 whole entry, looked up): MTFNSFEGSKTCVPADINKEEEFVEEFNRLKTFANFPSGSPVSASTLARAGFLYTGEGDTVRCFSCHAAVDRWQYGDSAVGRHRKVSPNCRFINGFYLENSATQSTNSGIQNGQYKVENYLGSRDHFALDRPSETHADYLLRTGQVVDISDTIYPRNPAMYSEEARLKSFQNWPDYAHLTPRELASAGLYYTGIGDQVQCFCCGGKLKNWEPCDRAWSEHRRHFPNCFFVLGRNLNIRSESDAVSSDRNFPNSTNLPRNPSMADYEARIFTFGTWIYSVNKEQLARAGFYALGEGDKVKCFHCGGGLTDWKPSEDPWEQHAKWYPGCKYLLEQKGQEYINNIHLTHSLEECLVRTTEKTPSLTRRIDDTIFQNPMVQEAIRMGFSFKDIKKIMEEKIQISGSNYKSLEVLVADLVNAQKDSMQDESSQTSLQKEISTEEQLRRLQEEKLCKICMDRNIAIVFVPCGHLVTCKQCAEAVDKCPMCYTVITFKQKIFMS

Take `COC(=O)[C@@]1(Cc2ccc(F)cc2)[C@H]2c3cc(C(=O)N4CCCC4)n(CCSCCO)c3C[C@H]2CN1C(=O)c1ccccc1`: the z-score in [1] is -0.704; in assay [2], 1.54 (inactive); in assay [3], -0.526 (inactive); in assay [5], 0.855 (inactive); in assay [6], 1.3 (inactive); in assay [7] it was -0.405 (inactive). Moreover, the z-score in assay [8] is -0.317 (inactive); in assay [9], -0.546. For the same compound, the composite z-score is 0.289 (inactive) in [4] and 0.0378 in [10].

As for `CCCCN1CC=CC23O[C@@H]4C=CCCOC(=O)C4[C@H]2C(=O)N(CCO)[C@@H]3C1=O` (stereo not given in full), the z-score was 0.551 in [1]; -0.0816 (inactive) in assay [2]; 0.309 (inactive) in assay [3]; 0.345 (inactive) in [5]; 0.13 (inactive) in assay [6]; -0.323 (inactive) in [7]. Further, the z-score in [8] was -0.414 (inactive); in assay [9], -0.0692. Moreover, the composite z-score is 0.0051 (inactive) in assay [4] and -0.104 in assay [10].

For the compound `O=C1O[C@H](c2ccccc2)[C@H](c2ccccc2)N2[C@H]1[C@@H](C(=O)N1CCN(c3ncccn3)CC1)[C@]1(C(=O)Nc3ccc(C#CC4(O)CCCCCC4)cc31)[C@H]2c1ccc(O)cc1`, the z-score is 0.596 in assay [1]; -0.436 (inactive) in [2]; 0.776 (inactive) in assay [3]; 1.05 (inactive) in assay [5]; 1.82 (inactive) in assay [6]; 0.851 (inactive) in assay [7]. Further, the z-score is 1.31 (inactive) in [8] and 0.995 in assay [9]. For the same compound, the results for the composite z-score in assay [4] and in assay [10] were 0.0991 (inactive) and -0.0663, respectively.

Take `CC[C@@H](O[Si](C#C[Si](C(C)C)(C(C)C)C(C)C)(C(C)C)C(C)C)c1cn([C@H](C)c2ccccc2)nn1`: the z-score is -0.0011 in [1]; 1.66 (inactive) in assay [2]; 0.248 (inactive) in [3]; 0.596 (inactive) in assay [5]; 0.887 (inactive) in [6]; -0.263 (inactive) in [7]. The z-score is 0.142 (inactive) in [8] and 0.328 in assay [9]. The composite z-score in assay [4] is 0.308 (inactive); in [10], -0.209.

With `COc1ccc(NN2C(C(O)c3ccccc3)C=CC3C(=O)N(C4CCCCC4)C(=O)C32)cc1` (stereo not given), the z-score in assay [1] was -0.403; in [2], 0.047 (inactive); in assay [3], -0.0925 (inactive); in assay [5] it was 0.505 (inactive); in [6], 1.5 (inactive); in assay [7] it was -0.0187 (inactive). The z-score in [8] was 0.0413 (inactive); in assay [9], 0.0134. Further, the values for the composite z-score in assay [4] and in assay [10] were -0.638 (inactive) and 0.0348, respectively.

As for `CC1(C)OB(/C=C\CC(OC(=O)c2ccncc2)c2ccccc2)OC1(C)C` (stereo not given), the z-score in [1] is -0.159; in assay [2], -1.17 (inactive); in [3], 0.217 (inactive); in assay [5], -0.159 (inactive); in [6], -0.786 (inactive); in assay [7] it was 0.0147 (inactive). In addition, the z-score in assay [8] was -0.465 (inactive); in assay [9] it was 0.143. In addition, the composite z-score was -0.413 (inactive) in [4] and 0.0487 in assay [10].

With `COc1ccc([Si](C)(C)[C@H]2[C@H](CC(=O)N3CCC[C@H]3CO)O[C@@]3(C(=O)N(Cc4cccc(N5CCCCC5=O)c4)c4ccccc43)[C@@H]2C)cc1`, the z-score in assay [1] is 0.276; in assay [2], -0.953 (inactive); in assay [3], -0.0453 (inactive); in assay [5], -0.234 (inactive); in assay [6], 0.64 (inactive); in assay [7] it was 0.957 (inactive). The z-score in assay [8] is 0.965 (inactive); in assay [9], -0.185. Also, the composite z-score was -3.28 (inactive) in assay [4] and -0.0126 in assay [10].

For `C[C@]1(C(=O)O)c2ccccc2C(=O)N(Cc2cc(C(F)(F)F)cc(C(F)(F)F)c2)[C@H]1c1ccc(CO)cc1`, the z-score is 0.341 in assay [1]; 0.0491 (inactive) in assay [2]; 0.385 (inactive) in [3]; -0.0528 (inactive) in assay [5]; -0.161 (inactive) in assay [6]; -0.124 (inactive) in assay [7]. Moreover, the z-score in [8] is -0.515 (inactive); in assay [9], 0.306. In addition, the composite z-score in [4] was -0.979 (inactive); in assay [10], -0.173.

As for `C[N+](C)(C)CCCC[C@@H]1NC(=O)[C@H]2C[C@@H](C(=O)NCCCCCN)[C@@H](c3ccc(O)cc3)N2C1=O`, the z-score in [1] is 0.372; in assay [2] it was -0.589 (inactive); in assay [3], 0.715 (inactive); in assay [5], -1.14 (inactive); in [6] it was -0.683 (inactive); in assay [7] it was 0.553 (inactive). Moreover, the z-score was 0.751 (inactive) in assay [8] and 1.24 in assay [9]. The composite z-score in assay [4] is -1.86 (inactive); in assay [10] it was 0.0017.

For `C=C(COC)/C(=C/C[C@@H](OC(=O)c1ccncc1)c1ccccc1OCCO)c1cnc2ccccc2c1`, the z-score in [1] was -0.567; in assay [2], -0.0618 (inactive); in assay [3], 0.028 (inactive); in assay [5] it was -0.66 (inactive); in assay [6] it was 0.0519 (inactive); in assay [7], 0.825 (inactive). For the same compound, the figures for the z-score in [8] and in assay [9] were 0.359 (inactive) and 0.0353, respectively. In addition, the composite z-score was -3.66 (inactive) in [4] and 0.166 in [10].

As to `COc1ccc([Si](C)(C)[C@H]2[C@H](CC(=O)N3CCC[C@H]3CO)O[C@@]3(C(=O)N(C)c4c(Br)cc(C)cc43)[C@@H]2C)cc1`, the z-score in assay [1] was 0.728; in assay [2], -0.966 (inactive); in assay [3], 0.968 (inactive); in assay [5], 0.92 (inactive); in [6], 0.301 (inactive); in assay [7], 0.541 (inactive). Moreover, the z-score was 0.24 (inactive) in [8] and 0.235 in assay [9]. Besides, the composite z-score in assay [4] was -1.3 (inactive); in assay [10], 1.43.

As to `O=C(NCCN1CCOCC1)[C@@H]1c2ccccc2C(=O)N(CC23CC4CC(CC(C4)C2)C3)[C@H]1c1ccc(CO)cc1`, the z-score in assay [1] is 0.258; in [2] it was -1.18 (inactive); in assay [3], 0.631 (inactive); in [5] it was -0.121 (inactive); in [6], 1.19 (inactive); in [7], 0.1 (inactive). For the same compound, the figures for the z-score in assay [8] and in [9] were 0.108 (inactive) and 0.96, respectively. For the same compound, the results for the composite z-score in assay [4] and in assay [10] were 0.533 (inactive) and 0.0593, respectively.

(Values after PubChem BioAssay.)
